AID inh – blocks human AID cytidine deaminase activity; AID 1347428; AID deamination FRET fluorescence, UDG-coupled, 4 h; Q9GZX7; Potency, µM (titrated, usually from 115 µM), actives largely listed as inhibitors; actives 0.32% (n = 91,000); note: nearly all actives have a fitted effect of over 25% in size
Target sequence (Q9GZX7 whole entry, looked up): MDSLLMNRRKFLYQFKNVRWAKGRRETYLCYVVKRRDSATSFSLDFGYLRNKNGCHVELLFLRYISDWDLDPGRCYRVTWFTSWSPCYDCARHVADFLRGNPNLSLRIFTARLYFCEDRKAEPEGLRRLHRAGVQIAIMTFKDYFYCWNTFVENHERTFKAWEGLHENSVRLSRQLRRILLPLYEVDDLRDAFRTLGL
UDG counter – UDG inhibition counter-screen; FRET deamination/UDG coupled assay, UDG read, 4 h; Potency, µM (titrated, usually from 115 µM), for the others: top-dose activity change, negative = inhibition, hits mostly inhibitors; actives 0.14% (n = 91,000); AID 1347430; note: nearly all actives have a fitted effect of over 65% in size
Active calls of the source: *; i = inactive; ? = inconclusive; [ ] = another dose, or the depositor's remark. Sampled rows, rich in hits. Any-hit rate of the full collection: about 0.4%. Calls come from the whole dose curve; as a rule, active = well fitted curve in the direction sought with a large enough effect; inconclusive = small, poorly fitted or top-dose-only effect, or another doubt; inactive = no such curve, though single readings can be large; an effect the other way counts as inactive or inconclusive. % is set by controls: 0 for no effect and ±100 for the full control effect; potency is the fitted concentration of half-maximal effect.

SMILES | AID inh | UDG counter
O=c1[nH]nc(-c2ccc(N3CCCCC3)c([N+](=O)[O-])c2)c2ccccc12 | i | -1%
C=CCN(CC=C)C(=O)c1cc(-c2ccc(OC)cc2)nc2ccccc12 | i | -6%
COc1ccc(-c2noc(N3CCC(C(=O)N4CCN(c5ccccc5OC)CC4)CC3)n2)cc1 | i | ?
O=C(O)c1ccc(-n2c(/C=C\c3ccc(O)cc3)nc3ccccc3c2=O)cc1 | i | -7%
CC(C)(C)C1CCc2nc(SCC(N)=O)c(C#N)c(C(F)(F)F)c2C1 (centres undefined) | ? | 79µM*
Cc1ccc(Cc2nc3ccccc3nc2SCC(=O)N2CCCCC2C)cc1 (centres undefined) | 50µM* | -19%
CCc1ccc(CN(Cc2ccco2)C(=O)c2ccc(OC)cc2)cc1 | 40µM* | -9%[57.5 µM]
COc1ccc(COCC(O)CSc2nncs2)cc1OC (centres undefined) | i | 10%
O=C(NCc1cccs1)c1ccccc1-c1ccccc1 | i | 3%
CCN(CC)CCNC(=O)c1ccc2c(=O)n3nc(Nc4ccccc4)sc3nc2c1 | 71µM* | -9%
CCOC(=O)c1c(C)oc2nc(C)nc(NC(C)c3ccccc3)c12 (centres undefined) | 79µM* | -15%
CCCCCSc1nc2c(c(=O)n(C)c(=O)n2C)n1C/C=C/c1ccccc1 | i | -3%
Cc1ccc(NC(=O)CCc2ncc(-c3c(F)cccc3F)o2)c(O)c1 | i | 1%
CC(C)c1ccc(S(=O)(=O)c2nnn3c2nc(N2CCN(C)CC2)c2sccc23)cc1 | 18µM* | 19%
O=C(C1CC1)N(Cc1ccc2c(c1)CN(S(=O)(=O)c1cc(F)cc(F)c1)CCO2)c1ccccc1 | i | -4%
CCC(C(=O)Nc1sccc1C#N)c1ccccc1 (centres undefined) | i | -15%
O=C(CCc1ncc(-c2ccccc2)o1)Nc1ccn[nH]1 | i | 5%
Cn1nc(-c2ccc(OCC(=O)N3CCOCC3)cc2)c2ccccc2c1=O | i | 3%
COc1ccc(Nc2ncc3c(n2)CCN(Cc2ccc(Br)s2)C3)c(OC)c1 | i | -8%
COc1ccc(Br)cc1CNC(=O)c1cnc2sc(N3CCCCCC3)nn2c1=O | 18µM* | -6%
CCOC(=O)N1CCc2c(sc(NCc3ccc(N(C)C)cc3)c2C(=O)Nc2ccc(OC)cc2)C1 | 50µM* | -29%
CCCCN(C)CC(O)Cn1cc(/C=C/C(=O)c2ccc(OCC)cc2)c2ccccc21 (centres undefined) | ? | -17%
COc1ccc(N(C(=O)c2cccc(C)c2)S(=O)(=O)c2ccc(Cl)cc2)cc1 | i | ?
COc1ccccc1C(=O)Nc1ccc(OCc2cc(=O)n3cccc(C)c3n2)cc1 | i | 9%
CC(=O)c1ccc(N2CCN(C(=O)C3CCN(S(=O)(=O)c4c(C)noc4/C=C/c4ccc(C)cc4)CC3)CC2)cc1 | i | 1%
SMILES | AID inh | UDG counter
COc1ccc(-c2nn(C)c3sc(C(=O)N4CCN(c5cccc(Cl)c5)CC4)cc23)cc1OC | 79µM* | ?
Cc1ccc(-c2nc3c(c(SCC(=O)N(C)c4ccccc4)n2)Cc2c(CO)cnc(C)c2O3)cc1 | ? | 3%
Cc1ccccc1Cn1c(SCc2ccc(C(=O)NCc3cccs3)cc2)nc2ccncc21 | i | 3%
O=C(O)Cc1sc(NC2CC2)nc1-c1ccccc1 | i | 9%
O=C1Cc2cc(S(=O)(=O)N3CCCCC3)cc3c2N1CCC3 | ? | 89µM*
Cc1ccc(CN(C)C(=O)COc2ccc3ccc(=O)oc3c2)cc1 | i | 8%
Cc1ccc(C(=O)/C=C/c2cccc3ccccc23)cc1[N+](=O)[O-] | i | 6%
O=C(NCC(c1cccnc1)N1CCc2ccccc21)c1ccc(Cl)cc1 (centres undefined) | ? | -12%
CC(=O)N1CCc2c(sc3c2c(=O)n(Cc2ccccc2)c(=O)n3Cc2cccc(Cl)c2)C1 | 32µM* | ?
CCNC(=O)N(Cc1nc(-c2ccc(C)cc2)no1)C1CCCCC1 | i | -8%
CC(C)(C)c1ccc(C2Sc3ccccc3NC3=C2C(=O)c2ccccc23)cc1 (centres undefined) | i | 89µM*
COc1ccc(-c2cc(C)no2)cc1S(=O)(=O)N1CCCC(C)C1 (centres undefined) | i | -9%
Cc1ccc(-c2nn(C)c(=O)c3c2CCCC3)cc1S(=O)(=O)N1CCCCCC1 | i | -12%
CNc1oc(-c2ccccc2F)nc1S(=O)(=O)c1ccc2c(c1)OCCO2 | i | 79µM*
CCc1ccc(CSc2nc(-c3ccccc3F)nc3c2Cc2c(CO)cnc(C)c2O3)cc1 | i | -2%
Cc1ccc(CC(=O)N(Cc2nc(-c3ccccc3)no2)C2CCCCC2)cc1 | i | 79µM*
O=C(NCCCc1ccccc1)c1cc(-c2ccncc2)nc2ccccc12 | i | 3%
COCc1cccc(C(=O)NCc2ccc(C(=O)O)cc2)c1 | i | -4%
Cc1ccc(Cc2nc3ccccc3nc2SCC(=O)N2CCC(C)CC2)cc1 | ? | -12%
CCCCC(=O)Nc1oc2c(C)cccc2c(=O)c1-c1cc(OC)c(OC)c(OC)c1 | i | -4%

Source: PubChem BioAssay (National Center for Advancing Translational Sciences (NCATS))
